Assay outcomes: PubChem, Paczesny and Yang Labs, IUPUI and University of Michigan
The full list was thinned out, with hits kept by preference.
ST2 inh – IL1RL1 inhibition; Q01638; AlphaLISA ST2-Fc/biotin-IL-33 interaction, 1 h; inhibition, % for hits at 17 µM; 78,000 tested, 2.3% active; AID 1259354; in the data active means inhibition above about 30%
Target sequence (Q01638 whole entry, looked up): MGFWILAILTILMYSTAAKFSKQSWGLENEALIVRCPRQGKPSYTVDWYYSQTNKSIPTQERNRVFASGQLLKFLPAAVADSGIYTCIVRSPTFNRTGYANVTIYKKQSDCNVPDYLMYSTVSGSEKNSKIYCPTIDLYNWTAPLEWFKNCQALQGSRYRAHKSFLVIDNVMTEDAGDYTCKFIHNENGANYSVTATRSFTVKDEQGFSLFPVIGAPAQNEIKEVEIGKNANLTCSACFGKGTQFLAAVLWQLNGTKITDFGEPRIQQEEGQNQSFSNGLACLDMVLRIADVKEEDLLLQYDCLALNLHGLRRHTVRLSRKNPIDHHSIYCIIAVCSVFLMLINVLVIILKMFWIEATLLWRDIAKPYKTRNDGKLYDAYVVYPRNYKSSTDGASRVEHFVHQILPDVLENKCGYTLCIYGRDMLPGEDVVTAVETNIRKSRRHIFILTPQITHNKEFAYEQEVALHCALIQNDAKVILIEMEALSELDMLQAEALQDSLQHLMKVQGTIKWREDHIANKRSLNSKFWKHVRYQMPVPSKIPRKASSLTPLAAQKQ
Hits are given with their value.

Results for CCCc1cc(NCCCCO)n2c(nc3ccccc32)c1C#N ?
ST2 inh: inactive

What do the screens show for `Cc1ccc(-c2noc(CCC(=O)N(C)c3cc(C)ccc3C)n2)cc1`?
ST2 inh: inactive

How did CC(C)Cn1c(NCc2ccccc2)nc2c1c(=O)[nH]c(=O)n2C do in these assays?
ST2 inh: inactive

How did Cc1nn(-c2ccccc2)c2c1C(c1ccc([N+](=O)[O-])o1)C(C#N)=C(N)O2 (centres undefined) do in these assays?
ST2 inh: 39%

Results for CCCNC(=O)c1ccc(Cn2c(=O)c3cc(OC)c(OC)cc3n(CC(N)=O)c2=O)cc1 ?
ST2 inh: inactive

How did Nc1cccc(C(=O)Nc2cccc(S(=O)(=O)CCO)c2)c1 do in these assays?
ST2 inh: inactive

How did O=C1CCc2cc(S(=O)(=O)N3CCc4ccccc4C3)ccc2N1 do in these assays?
ST2 inh: inactive

What do the screens show for `Cc1ccc(NC2=CC(=NS(=O)(=O)c3ccc(F)cc3)c3ccccc3C2=O)cc1`?
ST2 inh: 69%

What do the screens show for `O=C1C[C@H]2CC[C@@H](CN1)N2CCn1c(=O)oc2ccccc21`?
ST2 inh: inactive

What do the screens show for `Nc1ccc(Oc2ccc(N)c(N)c2)cc1`?
ST2 inh: 44.0%

Results for Cc1ccc(Cn2c(CNC(=O)c3cccnc3)nc3cccnc32)cc1 ?
ST2 inh: inactive

What do the screens show for `O=C(C1CCCC1)N1CCN(c2cccc(Cl)c2)CC1`?
ST2 inh: inactive

What do the screens show for `Cc1cc(C)n(-c2n[nH]c(=O)c3ccccc23)n1`?
ST2 inh: inactive

What do the screens show for `COc1ccc2nc3oc(C(=O)N4CCOCC4)cc3cc2c1`?
ST2 inh: inactive

How did CC(C)N(C(=O)c1ccc(C(=O)Nc2ccccc2)cc1)C(C)C do in these assays?
ST2 inh: inactive

How did COc1ccc(N(C(F)F)S(=O)(=O)c2ccc(C)cc2)cc1 do in these assays?
ST2 inh: inactive

How did Cc1nc2c(ccc3nc(NC(=O)c4ccc5c(c4)OCCO5)sc32)s1 do in these assays?
ST2 inh: inactive

What do the screens show for `Nc1c(C(=O)NCc2ccco2)nnn1Cc1ccc(Cl)cc1`?
ST2 inh: inactive

What do the screens show for `COc1ccc(CN2CCCN(CC(=O)Nc3cccc(SC)c3)S2(=O)=O)cc1`?
ST2 inh: inactive

Results for Cc1nc2c(ccc3nc(NC(=O)c4cccc(Br)c4)sc32)s1 ?
ST2 inh: inactive

Results for CCN1CCN(C(=O)CNS(=O)(=O)c2ccc(Br)s2)CC1 ?
ST2 inh: inactive

What do the screens show for `Cc1ccc(OCc2cc(=O)n3oc(C)cc3n2)c(NC(=O)c2ccccc2C)c1`?
ST2 inh: inactive

How did Cc1ccc(Nc2cc(C)nc(Nc3ccc(NC(=O)CC4CCCC4)cc3)n2)cc1 do in these assays?
ST2 inh: 31%

What do the screens show for `CCN(CC)Cc1c(O)ccc2cc(-c3nc4ccccc4[nH]3)c(=O)oc12`?
ST2 inh: inactive

What do the screens show for `CCC(C)NC(=O)c1cc(-c2ccc(Br)cc2)on1` (centres undefined)?
ST2 inh: inactive

What do the screens show for `CS(=O)(=O)N[C@H]1CO[C@H]2[C@@H]1OC[C@@H]2Nc1nccc(-c2ccco2)n1`?
ST2 inh: inactive

What do the screens show for `CC(CCO)Nc1nc2c(c(=O)n(C)c(=O)n2C)n1Cc1ccccc1Br` (centres undefined)?
ST2 inh: inactive

How did CCOCCCn1c(SCC(N)=O)nc2c(sc3ccccc32)c1=O do in these assays?
ST2 inh: inactive

How did Cc1ccc2[nH]c(C)c(CN3CCCCC3)c(=O)c2c1 do in these assays?
ST2 inh: inactive

What do the screens show for `O=C1Nc2ccccc2C1=Nc1ccc(C(=O)O)cc1`?
ST2 inh: inactive

Results for COc1ccc(NC(=O)N2Cc3[nH]cnc3C[C@H]2c2nc(-c3cccc(C)c3)no2)cc1 ?
ST2 inh: inactive

Results for COc1ccc(C)cc1NC(=O)CNC(=O)c1cn(-c2ccccc2OC)c(=O)c2ccccc12 ?
ST2 inh: inactive

What do the screens show for `O=C(Nc1ccc(F)c(Cl)c1)c1cc(-c2ccc(Br)cc2)on1`?
ST2 inh: inactive

Results for Nc1ccc(Oc2ccc(-c3nc(N)nc(N)n3)cc2)cc1 ?
ST2 inh: inactive

Results for CN(C)c1ccc(Nc2c([N+](=O)[O-])cc([N+](=O)[O-])c3cccnc23)cc1 ?
ST2 inh: 95%

Results for Cc1ccc(C(=O)Nc2cccc(OCc3cc(=O)n4cc(Cl)ccc4n3)c2)cc1 ?
ST2 inh: inactive

What do the screens show for `O=C(Nc1c[nH]c(=O)[nH]c1=O)c1ccc(Oc2ccc(C(=O)Nc3c[nH]c(=O)[nH]c3=O)cc2)cc1`?
ST2 inh: 36%

How did N#Cc1c(N)nc2c(c1-c1cccs1)CCCCC2 do in these assays?
ST2 inh: inactive

How did CC(=O)Nc1ccc(-c2nc3cc4sc(-c5ccc(NC(C)=O)cc5)nc4cc3s2)cc1 do in these assays?
ST2 inh: inactive

Results for CCc1nc(NC)nc(OC)n1 ?
ST2 inh: 68.0%

Results for COc1ccc2nc3oc(C(=O)N4CCN(c5ccc(F)cc5)CC4)cc3cc2c1 ?
ST2 inh: inactive

What do the screens show for `CC1=NN(c2cccc(Cl)c2)C(=O)/C1=C\c1ccc(C)cc1`?
ST2 inh: 30%

What do the screens show for `Cc1cc(C(=O)NCc2ccc(F)cc2)ccc1[N+](=O)[O-]`?
ST2 inh: 52%

What do the screens show for `Cc1ccc(-c2nnc(-c3nc(NCCCN4CCc5ccccc5C4)c4ccccc4n3)o2)cc1`?
ST2 inh: inactive

What do the screens show for `O=C(Nc1cccnc1)c1ccc2nc(N3C(=O)CCC3=O)sc2c1`?
ST2 inh: inactive

What do the screens show for `O=C(Nc1c(C(=O)O)oc2ccccc12)c1ccccc1`?
ST2 inh: inactive

Results for CCSc1nnc2c(n1)OC(c1ccc(OC)c(OC)c1)Nc1ccccc1-2 (centres undefined) ?
ST2 inh: inactive

Results for CCCCc1ncc(CN2CCN(Cc3ccc(OCC)cc3)C(CCO)C2)[nH]1 (centres undefined) ?
ST2 inh: inactive

How did O=C(COc1ccc2c3c(c(=O)oc2c1)CCC3)c1ccccc1 do in these assays?
ST2 inh: inactive

What do the screens show for `Cc1cccc(NC(=O)CCN2C(=O)S/C(=C\c3ccccc3)C2=O)c1`?
ST2 inh: inactive

How did O=C(c1cc2ncc(Br)cn2n1)N1CCOCC1 do in these assays?
ST2 inh: 38%

Results for O=c1c2c[nH]c3ccccc3nc-2c2ccccc12 ?
ST2 inh: 42%

Results for Cc1cc(C(=O)NC2C3CC4CC(C3)CC2C4)ccc1[N+](=O)[O-] (centres undefined) ?
ST2 inh: inactive

How did O=C1CC(=O)Nc2cc(S(=O)(=O)N3CCN(c4ccc(F)cc4)CC3)ccc2N1 do in these assays?
ST2 inh: inactive

How did N/C(=N/OC(=O)N1c2ccccc2Sc2ccccc21)c1ccccc1 do in these assays?
ST2 inh: 50.0%

How did Cc1cc(Nc2ccccc2)nc(Nc2ccc(NC(=O)c3ccc(F)cc3)cc2)n1 do in these assays?
ST2 inh: inactive

How did Cc1ccc(NC(=O)c2ccccc2C)cc1OCc1cc(=O)n2cccc(C)c2n1 do in these assays?
ST2 inh: 33%

What do the screens show for `O=C(CCc1ccccc1)Nc1c[nH]c(=O)[nH]c1=O`?
ST2 inh: inactive

What do the screens show for `Cc1ccc(-n2c(SCC(=O)Nc3nccs3)nc3c(c2=O)SCC3)cc1`?
ST2 inh: inactive

Results for O=C(O)c1cc(-c2c[nH]c3ccccc23)n[nH]1 ?
ST2 inh: inactive
